Source: PubChem BioAssay (NCI)
This is part of a sample that, as a whole, favours compounds with a hit. Of some 83,000 tested, about 20% had one in any assay.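 A percent growth of 40 corresponds to 60% growth inhibition; 0 means no net growth; -100 means all cells died. Active threshold: below 10.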 A number with no mark means an inactive call. Calls of active or inactive are those of the source.

What follows are compounds tested on HL-60(TB) leukemia (assay: NCI-60 one-dose screen, 48 h (100 = growth as untreated, 0 = no growth, -100 = all killed)). Details: 10 µM unless noted.
Oc1ccc(CCl)c2cccnc12 gave a growth of 81%. For Cc1c2c(cc[n+]1Cc1ccccc1)c1ccc(OCC3CCCCC3)cc1n2CC1CCCCC1, the growth was -53.4% (active). In the case of CCCCC1COc2cccc3c2N1C=C/C3=C\C(=O)N(C)c1ccccc1 (stereo not given), the growth is reported as 9.39% (active). CC(=O)OC1CC2C3CCC4C[C@@H](NC(=O)C=C(C)C)CC[C@]4(C)C3CC[C@]2(C)[C@H]1C(C)N(C)C (stereo not given in full) was tested, and the growth was -49.6% (active). C=C(C)[C@@H]1C/C=C(/C=O)CC[C@@H]2O[C@@]2(C)CC/C=C(\C)CC1 gave a growth of 162%. Compound C=CCOc1ccc(/C=C2\SC(=S)N(CCc3ccc(O)cc3)C2=O)cc1 has a growth of 38.9%. In the case of Cn1c(NCCc2ccc(O)c(O)c2)nc2c1c(=O)n(Cc1ccc(Br)cc1)c(=O)n2C, the growth is reported as 2.61% (active). Compound COC(=O)c1c(-c2ccccc2)csc1NC(=O)c1c(-c2ccccc2)noc1C has a growth of 28.3%. For Cc1ccc(-c2nc3nc(-c4ccccc4)nc(N4CCCNCC4)c3o2)cc1, the growth was -69.8% (active). With CCCCCCCCCCCCCCCCOc1ccc(C)cc1 the growth was 134%. O=C(O)/C=C/c1cn(-c2ccccc2)nc1-c1ccc(F)cc1 showed a growth of 103%. For N/C(=N\C(N)=N\c1nc2ccccc2s1)c1cccc(Cl)c1, the growth was 19.7%. CCC(Br)(CC)C(=O)c1ccc(OCC(=O)O)c(Cl)c1Cl was tested, and the growth was 111%. In the case of CC/C(Cc1ccccc1)=C(\c1ccc(OCCN2CCCC2)cc1)c1ccc(OC(C)=O)cc1, the growth is reported as 71.3%. For Nc1cc(N)c2nc(NCCc3ccc(Cl)c(Cl)c3)cnc2c1, the growth was -74.3% (active). Compound CCCCC(CCCC)(S(=O)(=O)CC)S(=O)(=O)CC has a growth of 94.7%. In the case of CC(N)C(=O)NNc1n[nH]c(=S)n1N (stereo not given), the growth is reported as 101%. In the case of CCOC(=O)/C(=C(\C)N)C1CC(=O)NC1=O (stereo not given), the growth is reported as 99.9%. With CC(=O)OC[C@H]1OC(Sc2sc(C(=O)c3ccc(Br)cc3)c(N)c2-c2nc3ccccc3s2)[C@H](OC(C)=O)[C@@H](OC(C)=O)[C@H]1OC(C)=O (stereo not given in full) the growth was 105%. N#Cc1c(-c2ccccc2)nc2c(c(-c3ccc(Cl)cc3)nn2-c2ccccc2)c1-c1ccc([N+](=O)[O-])cc1 gave a growth of 103%. O=C1/C(=C/c2cccc([N+](=O)[O-])c2)COc2ccc(O)cc21 was tested, and the growth was 15.3%. With Cc1cc(N[C@@H]2CCC[C@H](Nc3ccnc4cc(Cl)ccc34)C2)nc(N2CCCCCC2)n1 the growth was -72.5% (active). With COc1ccc(NC(=O)c2sc3c(=O)[nH]c(C(F)(F)F)nc3c2C)cc1 the growth was 106%. Work on COc1nc(N)nc2c1ncn2C1OC(CO)CC1O (stereo not given) yielded a growth of 98.9%. In the case of CCCCCCCCn1ccc2cc(NC(=O)CN=[N+]=[N-])ccc21, the growth is reported as 102%. Cc1cc(NC(=O)Nc2cccc3ccccc23)no1 gave a growth of 99.5%. With CC[C@H](CC[C@@H](C)[C@H]1CC[C@H]2[C@@H]3CC[C@@H]4CC(=O)/C(=C\c5ccncc5)C[C@]4(C)[C@H]3CC[C@]12C)C(C)C the growth was 83.1%. For C=C1C(=O)O[C@H]2[C@H]1CC/C(COC(=O)c1ccc(C#N)cc1)=C\CC[C@@]1(C)O[C@@H]21, the growth was -33.6% (active). With CN1C(=O)c2cc(Cl)nc3c(NC(=O)c4cccc(Cl)c4)c(Cl)c(NC(=O)c4cccc(Cl)c4)c1c23 the growth was -30.7% (active). Work on CCCCC(C=O)(C=C=C(C)C)CC (stereo not given) yielded a growth of 104%. Compound CC(C)C(=O)c1ccc(Cl)s1 has a growth of 99.9%. For COc1cc(C(=O)Nc2cc(O)c(C/C=C(\C)CCC=C(C)C)c(O)c2)cc2c1O[C@]1(C)CC[C@@H](O)C(C)(C)[C@H]1C2, the growth was -3.87% (active). Cc1[nH]n(-c2ccccc2)c(=O)c1C=NC(=S)C(N)=S showed a growth of 102%. CN1C(=O)N2CN3CCCN(C3)CN3C(=S)NC1C23 (stereo not given) showed a growth of 99.8%. Compound C[C@]12CC[C@@H]3c4ccc(OS(=O)(=O)O)cc4CC[C@H]3[C@@H]1CC[C@@H]2NS(=O)(=O)c1ccc(-c2ccccc2)cc1 has a growth of 43.9%. COc1cc(C(=O)n2nc(N3CCOCC3)c3cc(-n4cccc4)ccc32)cc(OC)c1OC showed a growth of 61.6%. For CN(C)c1ccc(CNCCO)cc1, the growth was 96.1%. Work on c1cncc(-c2csc(-c3c[nH]c4ccccc34)n2)c1 yielded a growth of 91.9%. For COc1cnc2c(c1)C(=O)c1c-2n(CCCNCCN2CCOCC2)c(=O)c2cc([N+](=O)[O-])ccc12, the growth was -15.7% (active). For COC(=O)c1c2c(c(C)[n+]([O-])c1C)C(=O)C=C(NCc1ccc(F)c(F)c1)C2=O, the growth was -24% (active).
